Source: PubChem (National Center for Advancing Translational Sciences (NCATS))
Pol beta inh = DNA polymerase beta (human) inhibition; P06746; Pol beta primer extension/strand displacement, fluorescence kinetic; Potency, µM (top dose mostly 114 µM), inactives show top-dose activity change, negative = inhibition, most hits filed as inhibitors; hit rate 1.3% among 340,000; also: % is scaled to controls: 0 for no effect and ±100 for the full control effect
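Reaction started by 50 nM substrate onto compound-treated Pol beta (10 nM, 15 min preincubation, room temperature); plates read at 0 min and 10 min. Normalized concentration-effect data fitted by four-parameter Hill equation.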
WRN inhibitor = WRN helicase (human) inhibition; hit rate 0.46% among 360,000; Potency, µM (highest dose often 114 µM), for inactives: at the top dose activity change, negative = inhibition, usual class: inhibitors; WRN helicase unwinding, fluorescent forked duplex, kinetic; also: % is scaled to controls: 0 for no effect and ±100 for the full control effect; nearly all actives have a fitted effect of over 55% in size
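Enzyme (20 nM final) and test compound sit together 15 min at room temperature before substrate addition. Substrate is a single-forked duplex oligonucleotide (100 nM) labelled with fluorophore and quencher, with 2 mM ATP; helicase unwinding raises red fluorescence, read kinetically.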
POLK inh = inhibitors of human DNA polymerase kappa. purified Pol kappa, fluorescent DNA synthesis assay, 10 min. hit rate 0.53% among 400,000. Potency, µM (doses to about 107 µM), for the others: top-dose activity, negative = inhibition, most hits filed as inhibitors. Q9UBT6; also: % is scaled to controls: 0 for no effect and ±100 for the full control effect
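Kinetic fluorescence readout at 0 and 10 min followed reaction start with substrate at 50 nM final. Beforehand, enzyme (10 nM Pol kappa) stood 15 min with compound at room temperature; buffer-only wells were negative controls.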
Pol eta inh = inhibitors of human DNA polymerase eta. Potency, µM (doses to about 114 µM), for the others: at the top dose activity change, negative = inhibition, actives largely listed as inhibitors. Q9Y253. hit rate 1.2% among 390,000. recombinant Pol eta, fluorescent DNA replication assay; also: % is scaled to controls: 0 for no effect and ±100 for the full control effect
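Pol eta at 10 nM preincubated with compounds 15 min at room temperature; reaction started with fluorescent substrate (50 nM final) and read kinetically at 0 and 10 min.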
Pol iota inh = blocks human DNA polymerase iota activity; Q9UNA4; AID 588590; Pol iota fluorescent replication assay, 10 min; hit rate 1% among 390,000; Potency, µM (highest dose often 115 µM), for the others: top-dose activity, negative = inhibition, hits mostly inhibitors
Target sequence (Q9UNA4 whole entry, looked up): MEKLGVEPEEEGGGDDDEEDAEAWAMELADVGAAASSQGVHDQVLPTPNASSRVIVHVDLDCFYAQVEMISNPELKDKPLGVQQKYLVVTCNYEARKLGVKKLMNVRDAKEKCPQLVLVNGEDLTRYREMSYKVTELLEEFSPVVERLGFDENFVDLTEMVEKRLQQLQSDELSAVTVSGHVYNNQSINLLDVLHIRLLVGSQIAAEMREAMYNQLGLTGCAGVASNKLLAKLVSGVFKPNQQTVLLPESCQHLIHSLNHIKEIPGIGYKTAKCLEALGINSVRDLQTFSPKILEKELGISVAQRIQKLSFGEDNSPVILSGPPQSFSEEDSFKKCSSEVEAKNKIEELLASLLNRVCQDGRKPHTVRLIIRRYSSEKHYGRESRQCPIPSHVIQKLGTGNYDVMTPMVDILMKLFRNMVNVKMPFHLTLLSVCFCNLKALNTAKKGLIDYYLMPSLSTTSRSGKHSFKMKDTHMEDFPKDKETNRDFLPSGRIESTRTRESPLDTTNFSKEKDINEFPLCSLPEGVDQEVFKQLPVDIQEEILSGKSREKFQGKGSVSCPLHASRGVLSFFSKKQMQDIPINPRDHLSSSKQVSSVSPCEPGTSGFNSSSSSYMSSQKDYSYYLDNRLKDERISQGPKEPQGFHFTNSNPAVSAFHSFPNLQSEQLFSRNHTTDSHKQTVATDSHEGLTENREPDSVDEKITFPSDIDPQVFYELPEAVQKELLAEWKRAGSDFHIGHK
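Fluorescent replication assay read twice, at 0 min and 10 min after adding 50 nM (final) substrate. Enzyme (10 nM) and compounds were first incubated 15 min at room temperature; enzyme-free buffer wells were negative controls.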
L3MBTL1 block = blocks human L3MBTL1. Q9Y468. AlphaScreen L3MBTL1–H3K9me1 peptide binding. Potency, µM (doses to about 57.1 µM), for the others: at the top dose activity, negative = inhibition, hits mostly inhibitors. hit rate 0.66% among 230,000; also: % is scaled to controls: 0 for no effect and ±100 for the full control effect; nearly all actives have a fitted effect of over 60% in size
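AlphaScreen assay: L3MBTL1 (50 nM final) was preincubated 30 min at room temperature with biotinylated H3(1-15)K9me1 peptide (75 nM final), then 30 min with library compounds; streptavidin donor and nickel chelate acceptor beads (10 ug/mL final) added, 30 min dark.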
* hit, by the source's call; u = inconclusive; x = no result given; [ ] = remark or other dose. Shown are actives, neighbours in structure and some others; about 2.5% of the full set was active somewhere. Calls follow the shape of the dose curve; as a rule, active = well fitted curve in the direction sought with a large enough effect; inconclusive = small, poorly fitted or top-dose-only effect, or another doubt; inactive = no such curve, though single readings can be large; an effect the other way counts as inactive or inconclusive. Potency is read from the fitted curve at half-maximal effect.

SMILES	Pol beta inh	WRN inhibitor	POLK inh	Pol eta inh	Pol iota inh	L3MBTL1 block
COc1ccc(C(=O)c2cn(CC(=O)Nc3cc(OC)cc(OC)c3)c3ccc(OC)cc3c2=O)cc1	-26%	x	-23%	79µM*	u	-1%
CC1=NN(c2nc(-c3ccc(C)cc3)cs2)C(=O)C1N=Nc1ccccc1O (stereo not given)	35%	-23%	-14%	10%	-21%	12%
Cc1ccc(NC(=O)c2c(C)oc3ccc(O)c(CN4CCCCCC4)c23)cc1	-19%	x	-5%	9%	11%	x
FC(F)Oc1ccc(-c2csc(NNC3=NCCCCC3)n2)cc1	3%	0%[57.1 µM]	-10%	-7%	48%	-20%
O=C(COC(=O)c1cc(S(=O)(=O)N2CCOCC2)ccc1F)NCc1ccc2c(c1)OCO2	x	-6%	-5%	-19%	20%	5%
O=C(CCS(=O)(=O)c1ccccc1)Nc1ccc2c(c1)OCO2	11µM*	-6%	u	-8%	u	-15%
COc1ccccc1NC(=O)Nc1ccnn1C1CCN(C(=O)c2ccccn2)CC1	19%	-22%	7%	u	25%	x
COc1ccc(NC(=O)CSc2ccc(-c3sc(C)nc3C)nn2)cc1OC	25µM*	-1%	-18%	-7%	u	x
COc1ccc(S(=O)(=O)Nc2ccc3c(c2)C(=O)N([C@H](C)CO)C[C@H](C)[C@@H](CN(C)C(=O)Nc2ccc(C(F)(F)F)cc2)O3)cc1	x	0%	5%	-28%	7%	3%
CC(C)S(=O)(=O)c1oc(-c2cccs2)nc1S(=O)(=O)c1ccc(F)cc1	-1%	x	-7%	-5%	u	x
Cc1ccccc1-c1ccc(CN2CCN(C)C(CCO)C2)cc1 (stereo not given)	11%	0%	10%	-14%	-7%	-14%
O=C(COc1ccc2ccccc2c1)Nc1cccc(C(=O)Nc2ccccc2C(=O)O)c1	10%	u	-7%	28µM*	-6%	-9%
COc1ccc(NC(=O)CSc2nc(-c3ccco3)nc3cc(=O)[nH]n23)cc1Cl	-34%	-8%[11.6 µM]	-37%	u	79µM*	x
Cc1cc(NC(=O)CSc2nc(-c3ccccc3F)nc3c2c(=O)n(C)c(=O)n3C)no1	-18%	x	1%[60.1 µM]	-8%	21%	x
Cc1ccc(S(=O)(=O)N2CCOCC2)c(C)c1NS(C)(=O)=O	24%	0%	-2%	-13%	78%	1%
CSc1ccccc1-n1nnnc1SCC(=O)Nc1ccccc1C	1%	-1%	-9%	-26%	27%	x
COc1cc(/C=C2/SC(=Nc3ccc(O)cc3)NC2=O)ccc1O	20µM*	50µM*	u	32µM*	u	-3%
Cc1nc(N=Nc2cc([N+](=O)[O-])ccc2Cl)c(COP(=O)(O)O)c(C=O)c1O	x	x	27µM*	x	x	x
CCCSc1nnc(NC(=O)CSc2nc3[nH]c(=O)cc(O)c3s2)s1	x	-10%	-29%	56µM*	35µM*	-18%
CCOC(=O)C1CCN(c2ncnc3c2cnn3-c2ccccc2)CC1	-27%	4%	2%	-20%	-4%[58.9 µM]	x
O=C1NC(=S)/C(=C\c2ccc(-c3ccccc3Cl)o2)S1	40µM*	50µM*	u	16µM*	u	u
OCC1CSC(=S)N1Cc1ccccc1 (stereo not given)	x	6%	x	x	x	x
CSc1cccc(NC(=O)CN(Cc2ccc(Cl)cc2)S(C)(=O)=O)c1	-4%	-16%[57.1 µM]	-10%	-3%	89µM*	x
COc1cc(C)ccc1OCCOCCOc1cc(C)c(C)cc1Br	-3%	-14%[57.1 µM]	-4%	-12%	100µM*	36%
Cc1ccc(CCNC(=O)CCSCc2ccccc2Cl)cc1	3%	x	-13%[60.1 µM]	-21%	5%	x
SMILES	Pol beta inh	WRN inhibitor	POLK inh	Pol eta inh	Pol iota inh	L3MBTL1 block
O=C(O)CCCC(=O)Nc1cc([N+](=O)[O-])ccc1O	23%	-6%	-9%	-6%	12%	-2%
Cc1ccccc1Cc1c(C)nc2c(C(=O)NCc3ccco3)cnn2c1C	45µM*	-15%	-16%	u	u	-2%
O=C(CN1CCC(NC(=O)c2ccccc2F)CC1)Nc1ccc2c(c1)OCCO2	5%	1%	-9%	-24%	9%	16%
O=P(C(=S)Nc1ccccc1Cl)(c1ccccc1)c1ccccc1	x	0%	x	-9%	x	x
C/C(CC(=O)Nc1ccc(Cl)c(C(F)(F)F)c1)=N\NC(=O)c1cc2ccccc2cc1O	-14%	-11%[57.1 µM]	u	-8%	89µM*	-9%
CC(=O)Oc1c2occc2cc2ccc(=O)oc12	50µM*	-28%	u	u	u	x
O=C1/C(=C/c2ccccn2)SC(=S)N1c1ccc(O)cc1	5%	-5%	-4%	-4%	-20%	-17%
COc1cccc(CN(C)C(=O)c2ccc3nccnc3c2)c1	40µM*	-7%[11.6 µM]	-27%	13µM*	u	x
O=C(N/N=C/c1cccc(O)c1)c1ccccc1O	-1%	-3%	15%	25%	25%	-5%
O=[N+]([O-])c1cc(-c2csc(NCCc3nc4cc(C(F)(F)F)ccc4n3CCCO)n2)ccc1Cl	x	-3%	-1%	u	13µM*	x
COc1cc2sc3ccc(C#Cc4ccc(N)cc4)cc3c(=O)c2cc1OC	x	-6%	10%	-12%	1%	x
Cc1ccc(NC(=O)CSc2nc(-c3cccs3)nc3cc(=O)[nH]n23)cc1	32µM*	x	-34%	79µM*	u	x
CCCNCc1cc(OC)c(OCCC)cc1Cl	11%	10%	1%	-7%	-16%	-10%
Cc1cc(=O)cc(C)n1-c1ccc(Br)cc1	-13%	16µM*	4%	-16%	44%	x
Cc1c(Cl)cccc1NC(=S)N1CCN(C(=O)c2ccco2)CC1	79µM*	-31%	3%	-3%	18%	x
CCc1nnc(NC(=O)c2cc(C)nc3ccccc23)s1	21%	-10%	2%	-4%	22%	3%
O=C(O)CCCCCNS(=O)(=O)c1ccc2c3c(cccc13)C(=O)N2	16µM*	u	u	u	u	-14%
